Experimental data published in PubChem BioAssay AID624330 (Southern Research Specialized Biocontainment Screening …, 2012).
In all, about 340,000 compounds went through this assay and about 2,100 (0.62%) were called active.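 How the source made its calls: active means first-screen hits whose inhibition reached a set limit at any dose in the follow-up dose series; inconclusive means inhibition above the set first-screen limit but never retested; inactive means the rest.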 These entries were drawn from the full list. Potency and affinity values are given separately.

Each molecule was assayed against Rac GTPase-activating protein 1 (Homo sapiens) (UniProt Q9H0H5) (assay: MgcRacGAP GTPase-activating activity inhibitors, confirmation, biochemical, ADP Hunter fluorescence, primary and confirmatory (AID 624330;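 further: fluorescence reports GDP produced by GAP-driven GTP hydrolysis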)). Details: MgcRacGAP-stimulated Rac1 GTP hydrolysis, at 30 µM, stronger effect = higher value, GST-tagged Rac1 F28L mutant substrate.
Chain of Rac GTPase-activating protein 1 (Homo sapiens) (Q9H0H5 whole entry, looked up): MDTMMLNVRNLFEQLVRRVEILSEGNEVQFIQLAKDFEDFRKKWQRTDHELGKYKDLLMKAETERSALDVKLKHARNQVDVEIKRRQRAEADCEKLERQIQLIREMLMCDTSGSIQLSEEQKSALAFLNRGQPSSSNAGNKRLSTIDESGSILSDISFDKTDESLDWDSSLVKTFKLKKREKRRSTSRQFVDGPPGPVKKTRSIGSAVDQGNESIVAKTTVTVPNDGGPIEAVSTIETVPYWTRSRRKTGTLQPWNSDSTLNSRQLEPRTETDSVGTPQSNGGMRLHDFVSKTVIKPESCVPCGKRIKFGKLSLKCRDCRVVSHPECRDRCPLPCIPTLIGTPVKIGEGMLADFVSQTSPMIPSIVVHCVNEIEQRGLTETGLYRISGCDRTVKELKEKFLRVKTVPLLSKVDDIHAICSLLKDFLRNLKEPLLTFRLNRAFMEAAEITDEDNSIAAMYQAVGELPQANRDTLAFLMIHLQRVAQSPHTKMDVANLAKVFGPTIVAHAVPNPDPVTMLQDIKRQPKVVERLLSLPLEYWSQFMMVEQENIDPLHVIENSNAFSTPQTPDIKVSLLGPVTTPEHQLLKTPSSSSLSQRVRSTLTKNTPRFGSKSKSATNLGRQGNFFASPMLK

inhibition, inactive:
CN=c1scc(-c2ccc(Cl)cc2)n1C 3.57%
CC(C(=O)OCC(=O)N1CCCCC1)N1C(=O)c2ccccc2C1=O (stereo not drawn) 2.6%
CC1CCN(S(=O)(=O)c2cn(CC(=O)N3CCN(C)CC3)c(=O)c3ccccc23)CC1 -14%
O=C(CSc1ccc(-c2cccc([N+](=O)[O-])c2)nn1)N1CCCCC1 9.68%
CC(C)(C)S(=O)(=O)N1C[C@H]2CC/C=C\C/C(c3ccccc3)=C\2[C@@H]1CCO 2.11%
CC(C)c1ccc(NC(=O)COC(=O)C2CCCCC2)cc1 1.49%
O=C(NC1CCN(C(=O)N2c3ccccc3Sc3ccccc32)CC1)c1ccco1 1.56%
O=C(NC1CCN(C(=O)N2c3ccccc3Sc3ccccc32)CC1)c1ccccc1Cl 23.6%
CC1C(=O)C(C)C(c2cc(Cl)ccc2O)NC1c1cc(Cl)ccc1O (stereo not drawn) 6.05%
CCC[C@H]1CN(c2ccccc2)C(=O)[C@@H]1CC(=O)Nc1ccc(Br)cc1 13.1%
COc1ccccc1-n1c(=O)c2c3c(sc2n2c(SC)nnc12)CCC3 11.3%
COC(=O)CSc1nnc2n(-c3ccc(OC)cc3)c(=O)c3c4c(sc3n12)CCCCC4 7.39%
CCSc1nnc2n(-c3ccc(OC)cc3)c(=O)c3c4c(sc3n12)CCCC4 -3.51%
COc1ccccc1-n1c(=O)c2c3c(sc2n2c(SC(C)C)nnc12)CCC3 14.9%
O=C(OCC(=O)N1CCc2ccccc21)c1ccncc1 3.21%
CCC(CC)CN1CCC(CN2CCNC(=O)C2=O)CC1 0.28%
COc1ccc(NC(=O)c2cc3cc(OC)ccc3oc2=O)cc1 7.32%
CC(=O)Nc1ccc(OC(=O)c2cc3cc(Br)ccc3oc2=O)cc1 10.4%
COc1ccc(NC(=O)c2cc3ccccc3oc2=O)cc1 20.1%
CCOc1ccccc1OC(=O)c1cc2ccccc2oc1=O 9.21%
COc1cccc2cc(C(C)=O)c(=O)oc12 -3.65%
COc1cc(C(C)=O)ccc1OC(=O)c1cc2cccc(OC)c2oc1=O 2.6%
O=C(Oc1ccccc1)c1cc2ccccc2oc1=O -4.44%
COc1cccc2cc(C(=O)Oc3ccccc3)c(=O)oc12 15.6%
CCN(CC)S(=O)(=O)c1ccc(C(=O)Oc2cc(C)[nH]c(=O)c2[N+](=O)[O-])cc1 0.7%
CCc1cccc(NS(=O)(=O)c2c(C)nc3scc(C)n3c2=O)c1 1.2%
C[C@@H]1CN([C@H](C)CO)C(=O)c2cc(NC(=O)Nc3ccc(F)cc3)ccc2O[C@@H](C)CCCCO[C@H]1CN(C)Cc1ccc(C(=O)O)cc1 10.2%
COc1ccc(N2C(=NC(=O)C3CC3)SC3CS(=O)(=O)CC32)cc1Cl (stereo not drawn) 8.01%
Cc1ccsc1C(=O)OCC(=O)NC1CCCCC1 -3%
O=C1CC(N2CCN(c3ccccc3)CC2)C(=O)N1c1cccc(Cl)c1 (stereo not drawn) 11.1%
COc1ccc(N2CC(C(=O)NNC(=O)c3ccc(Br)cc3)CC2=O)c(OC)c1 (stereo not drawn) 5.62%
O=C(Nc1nc(-c2ccc(F)cc2)cs1)c1cccc(N2C(=O)CCC2=O)c1 4.08%
Cc1ccc(SCC(=O)N2c3ccccc3Sc3ccccc32)cc1 6.99%
CCOC(=O)N1c2ccccc2Sc2ccccc21 1.37%
COc1cc2c(cc1OC)C(c1cccs1)N(C(=O)c1ccncc1)CC2 (stereo not drawn) 11.6%
COc1cccc(OCC(=O)NC2CCCCCC2)c1 -1.14%
NNC(=O)c1cc2cc3ccccc3nc2s1 4.35%
CCN1CCN(C(=O)c2cc3cc4cc(OC)ccc4nc3s2)CC1 8.34%
O=[N+]([O-])c1cc([N+](=O)[O-])c(Oc2cc(Cl)ccc2Cl)cc1NC1CCCCCCC1 3.85%
CCOC(=O)C1CCN(Cc2ccccc2C(F)(F)F)CC1 8.95%
CCOC(=O)C1CCN(Cc2cccc(OCc3ccccc3)c2)CC1 19.5%
CCOC(=O)C1CCCN(Cc2ccc(-c3ccccc3)cc2)C1 (stereo not drawn) -2.6%
CCOC(=O)C1CCN(Cc2ccccc2C)CC1 2.84%
CCOC(=O)C1CCN(Cc2cccc(Oc3ccc(Cl)cc3)c2)CC1 21%
COc1cccc(CN2CCC(C(=O)N3CCN(Cc4ccc5c(c4)OCO5)CC3)CC2)c1 27.8%
CCOC(=O)C1CCN(Cc2ccc(OCc3ccccc3)cc2)CC1 18.4%
COc1cccc(CN2CCC(C(=O)N3CCN(c4ccccc4F)CC3)CC2)c1 15.7%
CCSc1ccc2nnc(-c3cccc(F)c3)n2n1 6.86%
COC(CN(C)C(=O)C1CCC(CNS(=O)(=O)c2ccccc2)CC1)OC (stereo not drawn) 6.07%
COc1ccc(CNC(=O)COC(=O)CN2C(=O)C3CCCCC3C2=O)cc1 (stereo not drawn) 12.8%
CC(C)c1nccn1CCC(=O)O 7.06%
C[C@H]1CN([C@@H](C)CO)S(=O)(=O)c2ccc(Br)cc2O[C@H]1CN(C)C(=O)Cc1ccccn1 -10%
O=C1CC(c2ccccc2)Oc2cc(O)cc(O)c21 (stereo not drawn) 7.51%
O=C1C[C@@H](c2ccccc2)Oc2cc(O)cc(O)c21 7.07%
COc1ccccc1NC(=O)COc1cccc2c1CCNC2=O 5.13%
O=S(=O)(NCC(c1ccc2c(c1)OCO2)N1CCOCC1)c1ccc(Br)cc1 (stereo not drawn) 5.07%
CCCOC(=O)c1cc(-c2ccc(/C=C3/C(=O)N(C)C(=O)C(C#N)=C3C)o2)ccc1Cl 13.4%
CC1=C(C#N)C(=O)NC(=O)/C1=C/c1ccc(-c2ccc(S(N)(=O)=O)cc2)o1 25.6%
COC(=O)c1ccccc1NC(=O)C/C(C)=N/NC(=O)Cc1ccc(Cl)cc1 4.76%
CC(=O)N1CCc2cc(S(=O)(=O)CCC(=O)N(C)c3cc(C)ccc3C)ccc21 2.95%
COc1ccc(Cn2c(-c3ccc(OC)c(O)c3)nc3ccccc32)cc1O 11.2%
Cc1ccc(NCc2cccnc2)cc1 9.95%
COc1ccc(CNc2ccc(C(=O)O)cc2)cc1 5.05%
COc1ccc(CNc2ccc(Br)cc2)cc1 9.45%
COc1ccc(NC(=S)NCc2cccnc2)cc1 2.3%
O=C(O)c1ccc(C(=O)O)c(C(=O)c2ccc(NC(=O)c3ccccc3)cc2)c1 8.04%
O=C(O)C1(P(=O)(c2ccc(Cl)cc2)c2ccc(Cl)cc2)CCCC1 10.3%
Cc1ccc2cc(N)ccc2n1 10.9%
Cn1cc2ccc(N)cc2n1 6.58%
CC(C)(C)C(=O)N1CCC2CC1c1cc(Cl)ccc12 (stereo not drawn) 9.89%
CCOc1cccc(/C=N/Nc2ccc(S(=O)(=O)N(CC)CC)cn2)c1O 2.17%
CCN(CC)S(=O)(=O)c1ccc(N/N=C/c2cc(OC)c(OC)cc2OC)nc1 4.42%
CCN(CC)S(=O)(=O)c1ccc(N/N=C/c2cc(OC)ccc2O)nc1 5.07%
CCN(CC)S(=O)(=O)c1ccc(N/N=C/c2cccnc2)nc1 2.22%
CN(CC(=O)Nc1cccc(F)c1)C(=O)Cc1ccsc1 8.14%
Cc1cc(C)c2nc(NC(=O)C3CSC4(C)CCC(=O)N34)sc2c1 (stereo not drawn) 5.06%
CC1=C(C(=O)OC(C)C)C(c2ccc(Br)s2)NC(=O)N1 (stereo not drawn) 1.12%
O=C(NCC(c1cccnc1)N1CCOCC1)C1CCCCC1 (stereo not drawn) 0.64%
COC(=O)c1ccc(OC)c(CN2CCCN(Cc3ccc(F)cc3)S2(=O)=O)c1 6.78%
Cc1cccc(C)c1-n1cccc1/C=C1\SC(=S)N(c2cccc(C(=O)O)c2)C1=O -1.38%
O=C(O)CN1C(=O)/C(=C/c2ccc(SCc3ccccc3)o2)SC1=S 41%
O=C(NCC(c1ccco1)N1CCCC1)c1cccc(NS(=O)(=O)c2ccccc2)c1 (stereo not drawn) 7.02%
CC(=O)C1=C(O)C(=O)N(Cc2ccccc2)C1c1ccc(N(C)C)cc1 (stereo not drawn) 5.08%
COc1ccc(C2=NN(Cc3ccccc3)C3C(=O)NC(=O)C23)cc1 (stereo not drawn) 1.11%
O=C(N/C(=C/c1ccccc1)C(=O)N1CCCCCC1)c1ccccc1 4.23%
O=C(N/C(=C/c1ccccc1)C(=O)N1CCCCC1)c1ccccc1 7.71%
Cc1cc(C)c2[nH]c(=O)c(CN(CC3CCCO3)S(=O)(=O)c3ccc4c(c3)OCCO4)cc2c1 (stereo not drawn) -7.75%
O=C1C2C3C=CC(C3)C2C(=O)N1Nc1c(Cl)cc(Cl)cc1Cl (stereo not drawn) -1.67%
CCN(C(=O)CSc1nnc(-c2ccccc2Cl)n1C1CCCC1)C1CCS(=O)(=O)C1 (stereo not drawn) 10.2%
C=CCn1c(SCC(=O)NC2(C#N)CCCCC2)nnc1-c1ccncc1 -2.35%
O=C(CN1CCOCC1)Nc1cccc(S(=O)(=O)N2CCCCCC2)c1 4.7%
CC1CCCC(C)N1S(=O)(=O)c1ccc(NC(=O)CNCC2CCCO2)cc1 (stereo not drawn) 13.2%
CCN1CCN(CCC(=O)Nc2ccc3c(c2)OCO3)CC1 -5.95%
COc1ccc(S(=O)(=O)N2CCN(CC(=O)Nc3cccc(OC)c3)CC2)cc1 -0.54%
CN1CCN(CCC(=O)Nc2ccc3c(c2)OCO3)CC1 9.52%
COc1ccc(NC(=O)c2ccc(NC(=O)CN3CCN(c4ccccc4)CC3)cc2)cc1 -2.48%
O=C(CNCC1CCCO1)Nc1ccccc1N1CCCCCC1 (stereo not drawn) 15.5%
COc1ccc(N2CCN(CC(=O)Nc3ccc(C)cc3)CC2)cc1 6.34%
